Among the data in PMC7862700, “An all-to-all approach to the identification of sequence-specific readers for epigenetic DNA modifications on cytosine” are binding signal values, retold here.

Experiment in all cases: DAPPL (digital affinity profiling via proximity ligation, sequencing); 10 mM Tris-HCl pH 7.5, 50 mM NaCl, 1 mM DTT, 4% glycerol, room temperature, 30 min; GST-TFs on glutathione beads, 16-mer random dsDNA library, 0.1% formaldehyde crosslink after washing; high values mean tight binding
Common to all, as to details: protein: recombinant; tags: N-terminal GST; dsDNA, one strand shown

The target of one assay is T1, ELK4 (Homo sapiens, UniProt P28324-2 1-405).
T1 sequence: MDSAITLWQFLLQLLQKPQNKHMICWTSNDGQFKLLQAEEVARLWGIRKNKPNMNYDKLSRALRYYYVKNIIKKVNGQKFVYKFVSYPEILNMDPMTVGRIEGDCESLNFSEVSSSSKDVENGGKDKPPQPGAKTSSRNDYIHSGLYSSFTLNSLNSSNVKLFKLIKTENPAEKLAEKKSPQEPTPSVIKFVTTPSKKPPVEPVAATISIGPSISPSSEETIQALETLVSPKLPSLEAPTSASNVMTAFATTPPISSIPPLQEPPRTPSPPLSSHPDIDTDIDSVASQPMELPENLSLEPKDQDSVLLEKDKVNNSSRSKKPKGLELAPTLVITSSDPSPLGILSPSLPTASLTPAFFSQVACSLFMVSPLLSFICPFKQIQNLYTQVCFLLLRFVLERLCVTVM
The gist of the method: (§1)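 Human transcription factors were made in yeast as GST fusions, captured on glutathione beads and barcoded with DNA. With a tag-only sample included, the pool was incubated with 200 nmole of a random double-stranded 16-mer DNA library in Tris/NaCl/DTT/glycerol buffer at room temperature for 30 min, then crosslinked with 0.1% formaldehyde after washing, ligated by proximity, amplified and sequenced. For binding signal, each hexamer's read frequency for a factor is divided by its frequency for the tag-only sample.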

The target in a further assay is T2, ETV2 (Homo sapiens, UniProt O00321 1-342).
T2 sequence: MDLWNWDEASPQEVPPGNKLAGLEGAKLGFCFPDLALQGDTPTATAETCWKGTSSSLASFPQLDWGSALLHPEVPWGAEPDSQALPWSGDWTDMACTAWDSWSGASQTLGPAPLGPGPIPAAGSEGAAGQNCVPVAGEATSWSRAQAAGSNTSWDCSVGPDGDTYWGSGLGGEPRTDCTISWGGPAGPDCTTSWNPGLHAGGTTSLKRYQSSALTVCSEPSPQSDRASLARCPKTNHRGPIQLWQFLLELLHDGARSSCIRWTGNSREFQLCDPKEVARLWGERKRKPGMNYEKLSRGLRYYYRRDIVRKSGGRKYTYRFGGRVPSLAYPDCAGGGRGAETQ
The gist of the method:
as §1

In the next assay the target is T3, ELF3 (Homo sapiens, UniProt P78545 1-371).
T3 sequence: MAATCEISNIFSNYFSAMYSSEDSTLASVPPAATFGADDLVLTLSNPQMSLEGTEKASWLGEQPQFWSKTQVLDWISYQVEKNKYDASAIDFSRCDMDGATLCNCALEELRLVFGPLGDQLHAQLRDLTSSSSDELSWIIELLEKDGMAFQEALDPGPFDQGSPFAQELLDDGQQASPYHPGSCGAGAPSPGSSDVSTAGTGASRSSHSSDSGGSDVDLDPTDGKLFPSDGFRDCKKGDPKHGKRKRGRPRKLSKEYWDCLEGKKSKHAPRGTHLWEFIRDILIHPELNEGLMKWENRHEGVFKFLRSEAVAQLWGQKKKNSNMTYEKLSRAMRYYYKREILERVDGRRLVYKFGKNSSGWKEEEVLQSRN
The gist of the method: as §1

In another assay the target is ETV1 (Homo sapiens, UniProt P50549 1-477). The essentials:
as §1

A further assay has as its target T4, ERF (Homo sapiens, UniProt P50548 1-548).
T4 sequence: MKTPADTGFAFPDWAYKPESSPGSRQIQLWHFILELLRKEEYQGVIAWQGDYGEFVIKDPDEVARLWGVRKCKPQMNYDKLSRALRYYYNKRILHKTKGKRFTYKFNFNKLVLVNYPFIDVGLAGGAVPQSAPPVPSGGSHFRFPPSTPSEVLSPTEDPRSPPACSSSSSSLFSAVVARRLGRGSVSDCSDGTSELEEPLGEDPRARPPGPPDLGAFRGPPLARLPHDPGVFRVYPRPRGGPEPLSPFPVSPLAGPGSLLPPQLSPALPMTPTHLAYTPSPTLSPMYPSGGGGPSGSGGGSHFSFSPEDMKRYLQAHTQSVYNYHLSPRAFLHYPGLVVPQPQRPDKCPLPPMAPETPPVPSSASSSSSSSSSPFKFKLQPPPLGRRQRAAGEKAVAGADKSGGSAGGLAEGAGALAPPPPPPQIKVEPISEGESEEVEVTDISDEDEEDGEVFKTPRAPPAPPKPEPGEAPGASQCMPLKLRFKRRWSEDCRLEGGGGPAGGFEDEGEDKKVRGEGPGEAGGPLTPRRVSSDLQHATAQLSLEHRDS
The gist of the method:
as §1

In another assay the target is T5, ETV3L (Homo sapiens, UniProt Q6ZN32 1-361).
T5 sequence: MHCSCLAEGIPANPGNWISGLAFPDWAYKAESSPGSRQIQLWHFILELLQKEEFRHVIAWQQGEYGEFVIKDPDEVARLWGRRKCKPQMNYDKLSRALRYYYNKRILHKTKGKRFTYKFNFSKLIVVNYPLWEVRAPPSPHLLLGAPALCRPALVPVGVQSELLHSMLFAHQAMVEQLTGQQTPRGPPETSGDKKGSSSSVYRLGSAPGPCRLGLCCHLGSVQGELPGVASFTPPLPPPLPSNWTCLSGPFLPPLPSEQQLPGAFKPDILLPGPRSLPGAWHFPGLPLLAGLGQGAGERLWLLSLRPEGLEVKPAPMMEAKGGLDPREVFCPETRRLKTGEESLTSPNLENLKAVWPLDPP
The gist of the method:
as §1

The target of a further assay is T6, ETS2 (Homo sapiens, UniProt P15036 1-469).
T6 sequence: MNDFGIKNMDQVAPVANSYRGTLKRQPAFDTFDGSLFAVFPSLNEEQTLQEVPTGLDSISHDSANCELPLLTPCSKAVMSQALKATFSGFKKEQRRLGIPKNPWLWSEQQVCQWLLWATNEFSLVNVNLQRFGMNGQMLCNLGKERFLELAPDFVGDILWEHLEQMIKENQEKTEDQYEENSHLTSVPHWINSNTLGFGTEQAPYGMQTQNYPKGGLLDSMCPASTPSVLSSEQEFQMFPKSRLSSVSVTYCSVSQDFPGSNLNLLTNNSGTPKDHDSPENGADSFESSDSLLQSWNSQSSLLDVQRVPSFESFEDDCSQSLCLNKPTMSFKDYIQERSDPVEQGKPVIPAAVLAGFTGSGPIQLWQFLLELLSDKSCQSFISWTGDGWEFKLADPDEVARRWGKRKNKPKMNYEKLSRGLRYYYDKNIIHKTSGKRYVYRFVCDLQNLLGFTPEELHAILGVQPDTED
The gist of the method: as §1

Another assay deals with T7, ETV7 (Homo sapiens, UniProt Q9Y603 1-341).
T7 sequence: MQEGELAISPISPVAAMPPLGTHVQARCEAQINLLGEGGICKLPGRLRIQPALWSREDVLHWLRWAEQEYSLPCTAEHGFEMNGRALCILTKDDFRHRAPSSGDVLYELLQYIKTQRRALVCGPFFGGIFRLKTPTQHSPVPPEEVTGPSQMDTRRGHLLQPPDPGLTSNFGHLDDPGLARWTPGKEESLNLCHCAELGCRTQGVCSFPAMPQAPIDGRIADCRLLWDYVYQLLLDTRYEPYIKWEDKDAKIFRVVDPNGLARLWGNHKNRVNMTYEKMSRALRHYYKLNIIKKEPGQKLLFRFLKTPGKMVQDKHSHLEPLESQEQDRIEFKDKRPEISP
The essentials:
as §1

The target in a further assay is T8, ETV3 (Homo sapiens, UniProt P41162-2 1-143).
T8 sequence: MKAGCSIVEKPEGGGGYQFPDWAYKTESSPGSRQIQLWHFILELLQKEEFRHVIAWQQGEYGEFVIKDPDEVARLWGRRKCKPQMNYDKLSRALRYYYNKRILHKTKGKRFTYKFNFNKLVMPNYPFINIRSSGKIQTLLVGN
The essentials: as §1

In a further assay the target is ETV6 (Homo sapiens, UniProt P41212 1-452). The gist of the method: as §1
Chain of ETV6 (P41212 whole entry): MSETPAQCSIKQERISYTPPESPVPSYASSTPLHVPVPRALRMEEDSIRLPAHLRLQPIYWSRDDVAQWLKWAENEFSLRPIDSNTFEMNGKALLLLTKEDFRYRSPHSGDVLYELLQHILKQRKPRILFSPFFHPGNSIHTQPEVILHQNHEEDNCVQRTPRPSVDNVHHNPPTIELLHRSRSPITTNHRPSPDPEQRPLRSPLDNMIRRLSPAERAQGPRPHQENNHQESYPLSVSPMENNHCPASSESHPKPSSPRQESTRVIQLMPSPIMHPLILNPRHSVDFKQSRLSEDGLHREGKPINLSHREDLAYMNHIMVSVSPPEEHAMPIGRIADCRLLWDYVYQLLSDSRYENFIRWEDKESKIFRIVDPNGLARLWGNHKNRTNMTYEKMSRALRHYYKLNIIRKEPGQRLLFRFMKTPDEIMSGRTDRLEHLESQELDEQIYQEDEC

Chain of ETV1 (P50549 whole entry): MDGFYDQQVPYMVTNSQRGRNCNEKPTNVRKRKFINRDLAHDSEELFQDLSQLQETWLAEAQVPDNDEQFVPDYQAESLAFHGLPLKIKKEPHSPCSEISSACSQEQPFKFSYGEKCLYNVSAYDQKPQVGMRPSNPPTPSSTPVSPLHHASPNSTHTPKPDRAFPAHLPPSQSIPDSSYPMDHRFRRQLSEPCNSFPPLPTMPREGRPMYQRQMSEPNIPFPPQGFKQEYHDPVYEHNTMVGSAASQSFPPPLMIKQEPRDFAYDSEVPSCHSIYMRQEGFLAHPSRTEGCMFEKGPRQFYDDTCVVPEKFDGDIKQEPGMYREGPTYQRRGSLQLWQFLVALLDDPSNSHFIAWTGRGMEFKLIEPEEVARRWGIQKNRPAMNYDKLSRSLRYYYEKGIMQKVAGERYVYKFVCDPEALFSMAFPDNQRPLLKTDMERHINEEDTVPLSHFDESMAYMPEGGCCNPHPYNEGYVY

Turning to CGTTGC, the binding signal in the assay with ELK4 was 1.16 fold enrichment (6-mer frequency, TF over GST control); with ETV2, 1.12 fold enrichment (6-mer frequency, TF over GST control); with ELF3, 1.07 fold enrichment (6-mer frequency, TF over GST control); with ETV1, 1.18 fold enrichment (6-mer frequency, TF over GST control); with ERF, 1.13 fold enrichment (6-mer frequency, TF over GST control); with ETV3L, 1.17 fold enrichment (6-mer frequency, TF over GST control). For the same sequence, the binding signal with ETS2 is 1.2 fold enrichment (6-mer frequency, TF over GST control); with ETV7 it was 1.03 fold enrichment (6-mer frequency, TF over GST control); with ETV3 it was 1.16 fold enrichment (6-mer frequency, TF over GST control); with ETV6, 1.04 fold enrichment (6-mer frequency, TF over GST control).
